The source of these data is PubChem BioAssay (Tox21).

Experiment [1] has as its target Luciferin 4-monooxygenase (Photinus pyralis) (UniProt P08659). The experiment in a line: qHTS assay to identify small molecule inhibitors of firefly luciferase (AID 1224835). Also: nearly all actives have a fitted effect of over 25% in size. Also: potency is read from the fitted curve at half-maximal effect. As to activity change, negative = inhibition: series mostly up to about 120 µM. The gist of the method:
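Biochemical qHTS: compounds run as interplate titrations against purified firefly enzyme, with D-luciferin and ATP each at its KM concentration. Light output recorded by CCD imaging.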

Experiment [2] in a line: qHTS assay to identify small molecule agonists of the constitutive androstane receptor (CAR) signaling pathway - cell viability counter screen (AID 1224836). Also: nearly all actives have a fitted effect of over 45% in size. Also: potency is read from the fitted curve at half-maximal effect. As to viability change, negative = cytotoxic: series mostly up to about 92 µM. The method, boiled down: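 Using CellTiter-Fluor, viability of HepG2 cells harbouring hCAR and CYP2B6-2.2kb was measured following 23 h incubation with a 15-concentration compound series plus PK11195 (0.75 uM final).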

Experiment [3] can be described thus: qHTS assay to identify small molecule antagonists of the constitutive androstane receptor (CAR) signaling pathway - cell viability counter screen (AID 1224837). Also: nearly all actives have a fitted effect of over 45% in size. Also: potency is read from the fitted curve at half-maximal effect. As to activity change, negative = cytotoxicity: series mostly up to about 92 µM. The gist of the method:
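To flag cytotoxic false antagonists, HepG2 hCAR/CYP2B6-2.2kb cells were treated 23 hr with 15-concentration compound series and 50 nM CITCO at 37 C/5% CO2; CellTiter-Fluor fluorescence was the measured end point.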

Experiment [4] concerns the target Nuclear receptor subfamily 1 group I member 3 (Homo sapiens) (UniProt Q14994). Nature of the experiment: qHTS assay to identify small molecule antagonists of the constitutive androstane receptor (CAR) signaling pathway (AID 1224838).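 Also: HepG2 cells stably expressing hCAR with CYP2B6 luciferase reporter stimulated by CITCO; nearly all actives have a fitted effect of over 40% in size.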 Also: potency is read from the fitted curve at half-maximal effect. The gist of the method: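 Human hepatoma HepG2 cells expressing hCAR and a CYP2B6 promoter (2.2 kb) luciferase construct; compound titration (15 points) with 50 nM CITCO final, 24 h at 37 C/5% CO2; luminescence via ONE-Glo after 30 min at room temperature.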

The target is the same in experiment [5]. Nature of the experiment: qHTS assay to identify small molecule agonists of the constitutive androstane receptor (CAR) signaling pathway (AID 1224839). Also: nearly all actives have a fitted effect of over 15% in size. Also: potency is read from the fitted curve at half-maximal effect.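 As to activation: HepG2 cells stably carrying human CAR and a CYP2B6 luciferase reporter; series mostly up to about 92 µM.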 The gist of the method:
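Double-stable HepG2 cells (hCAR, CYP2B6-2.2kb) seeded 4 h before compound addition. Exposure 24 h with 0.75 uM PK11195 final. Luciferase detected by ONE-Glo.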

The nature of experiment [6]: qHTS assay to identify small molecule antagonists of the estrogen related receptor signaling pathway with the pleiotropic PPARgamma coactivator (PGC) from Tox21 10K library - cell viability counter screen (AID 1224840; active = well fitted cell-killing curve with a large enough effect in the repeat runs, not every such curve was filed as active; also: nearly all actives have a fitted effect of over 40% in size; also: potency is read from the fitted curve at half-maximal effect). The gist of the method:
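Seeded PGC/ERR cells (2,000/well, 6 h, 37 C/5% CO2) get compound by pin tool; 17.5 h incubation at 37 C; CellTiter-Fluor added, 30 min, fluorescence measured.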

Experiment [7] can be described thus: qHTS assay to identify small molecule agonists of the estrogen related receptor signaling pathway with the pleiotropic PPARgamma coactivator (PGC) from Tox21 10K library (AID 1224842). Also: nearly all actives have a fitted effect of over 15% in size. The gist of the method:
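PGC/ERR reporter cell line, 2,000 cells per well, incubated 6 h at 37 C before 23 nL compound in DMSO was added. After 18 h at 37 C, One-Glo luminescence read following 30 min at room temperature.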

In experiment [8] the target is Thyrotropin receptor (Homo sapiens) (UniProt P16473). Nature of the experiment: qHTS assay to identify small molecule agonists of the thyroid stimulating hormone receptor (TSHR) signaling pathway (AID 1224843; calls by dose curve; also: nearly all actives have a fitted effect of over 45% in size). The gist of the method:
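HEK293/TSHR, 800 cells/well; cpd 30 min RT; add cAMP-d2 + anti-cAMP-cryptate, 1 h RT; fluorescence read on plate reader. 15-pt titration, n=3.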

A short description of experiment [9]: qHTS assay to identify small molecule antagonists of the estrogen related receptor signaling pathway with the pleiotropic PPARgamma coactivator (PGC) from Tox21 10K library (AID 1224841; call rule not given here; also: actives are mostly falling curves and most rising ones were filed inactive; nearly all actives have a fitted effect of over 50% in size; also: potency is read from the fitted curve at half-maximal effect; as to activity, negative = inhibition: series mostly up to about 92 µM). The method, boiled down: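 Test chemicals dissolved in DMSO were applied to pre-incubated (6 h) PGC/ERR cells at 2,000 cells/well for an 18 h, 37 C treatment; reporter luminescence was then read using One-Glo.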

Experiment [10] can be described thus: qHTS assay to identify small molecule agonists of the hypoxia (HIF-1) signaling pathway - cell viability counter screen (AID 1224844; calls by dose curve; also: nearly all actives have a fitted effect of over 50% in size; also: potency is read from the fitted curve at half-maximal effect). The gist of the method: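 HRE-bla ME-180; 0.5% dFBS; cpd 17 h, 37C, 5% CO2; CellTiter-Glo lum., 30 min RT, post-FRET read, same wells.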

Records with an inconclusive call do not appear. Unmarked numbers belong to inactive results. The source made the active and inactive calls. Unless noted, calls follow the shape of the dose curve; as a rule, active = well fitted curve in the direction sought with a large enough effect in the repeat runs; inconclusive = weak or mixed curves; inactive = no such curve, though single readings can be large; an effect the other way counts as inactive or inconclusive.
% is scaled to controls: 0 for no effect and ±100 for the full control effect.

Sequence of Thyrotropin receptor (Homo sapiens) (P16473 whole entry, looked up): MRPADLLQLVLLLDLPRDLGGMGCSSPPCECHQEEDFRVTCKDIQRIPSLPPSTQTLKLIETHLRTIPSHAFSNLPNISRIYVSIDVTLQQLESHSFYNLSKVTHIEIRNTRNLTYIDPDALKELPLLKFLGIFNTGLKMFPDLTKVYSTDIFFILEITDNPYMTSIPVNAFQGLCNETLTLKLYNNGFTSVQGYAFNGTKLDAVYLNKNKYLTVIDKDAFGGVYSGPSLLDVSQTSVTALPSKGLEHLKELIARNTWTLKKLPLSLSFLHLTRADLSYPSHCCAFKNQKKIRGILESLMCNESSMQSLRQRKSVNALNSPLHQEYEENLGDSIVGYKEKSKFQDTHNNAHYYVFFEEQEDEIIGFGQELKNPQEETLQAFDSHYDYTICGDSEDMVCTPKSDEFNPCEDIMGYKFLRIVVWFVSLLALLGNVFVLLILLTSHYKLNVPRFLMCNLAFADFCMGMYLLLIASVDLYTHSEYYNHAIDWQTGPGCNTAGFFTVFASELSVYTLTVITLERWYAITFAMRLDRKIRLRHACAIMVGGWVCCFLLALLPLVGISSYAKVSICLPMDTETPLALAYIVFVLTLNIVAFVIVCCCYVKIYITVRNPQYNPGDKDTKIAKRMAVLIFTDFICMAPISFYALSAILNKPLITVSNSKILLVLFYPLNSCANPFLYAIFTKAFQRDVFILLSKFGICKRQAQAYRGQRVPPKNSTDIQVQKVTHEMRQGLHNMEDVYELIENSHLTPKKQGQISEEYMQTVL
Sequence of Nuclear receptor subfamily 1 group I member 3 (Homo sapiens) (Q14994 whole entry, looked up): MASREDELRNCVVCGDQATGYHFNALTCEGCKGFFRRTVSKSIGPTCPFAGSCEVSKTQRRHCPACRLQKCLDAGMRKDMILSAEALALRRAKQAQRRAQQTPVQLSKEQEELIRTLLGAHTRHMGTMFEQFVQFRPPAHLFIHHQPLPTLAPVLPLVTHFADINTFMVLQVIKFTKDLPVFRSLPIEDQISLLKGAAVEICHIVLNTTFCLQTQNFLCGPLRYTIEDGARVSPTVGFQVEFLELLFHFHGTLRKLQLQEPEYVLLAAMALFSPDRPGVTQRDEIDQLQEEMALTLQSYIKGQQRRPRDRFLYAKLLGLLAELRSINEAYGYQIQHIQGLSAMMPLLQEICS
Sequence of Luciferin 4-monooxygenase (Photinus pyralis) (P08659 whole entry, looked up): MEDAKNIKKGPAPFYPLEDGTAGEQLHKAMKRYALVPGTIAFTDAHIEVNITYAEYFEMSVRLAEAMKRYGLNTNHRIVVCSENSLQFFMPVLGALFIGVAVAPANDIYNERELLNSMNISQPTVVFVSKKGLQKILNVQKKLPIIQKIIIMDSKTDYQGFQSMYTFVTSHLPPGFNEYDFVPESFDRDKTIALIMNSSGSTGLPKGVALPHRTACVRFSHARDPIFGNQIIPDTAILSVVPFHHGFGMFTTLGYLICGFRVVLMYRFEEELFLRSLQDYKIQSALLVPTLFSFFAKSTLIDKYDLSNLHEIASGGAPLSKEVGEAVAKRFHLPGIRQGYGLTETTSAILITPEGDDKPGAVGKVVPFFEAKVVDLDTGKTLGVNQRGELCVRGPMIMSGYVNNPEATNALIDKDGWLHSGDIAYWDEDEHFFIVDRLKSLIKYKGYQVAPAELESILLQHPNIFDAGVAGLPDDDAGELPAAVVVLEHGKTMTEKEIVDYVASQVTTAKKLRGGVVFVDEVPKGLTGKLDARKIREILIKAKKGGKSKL

With `O=C1NCCN1CCN1CCC(c2cn(-c3ccc(F)cc3)c3ccc(Cl)cc23)CC1`, the Potency result in experiment [1] and in [5] was “inactive” throughout. The Potency in experiment [2], in experiment [3] and in experiment [4] was 11.9 µM (active) each time.
On to `COC(=O)[C@]1(C)CCC[C@@]2(C)[C@H]1CC=C1C=C(C(C)C)CC[C@@H]12`, for which the Potency result in experiment [1], in experiment [2], in experiment [3], in experiment [4], in experiment [5] and in experiment [6] was “inactive” each time. For the same compound, the Potency entry in experiment [7] and in experiment [8] was “inactive” throughout.
As for `Cc1cccc(C)c1NC(=O)CN1CCN(CCCC(c2ccc(F)cc2)c2ccc(F)cc2)CC1`, the Potency entry in experiment [1], in [4], in experiment [5] and in [6] was “inactive” in each case. Moreover, the Potency in experiment [2] and in [3] was 23.7 µM (active) throughout.
For the compound `CCCCCCCCCCCCCCCCCO`, in experiment [1], the activity change, negative = inhibition was 3.61% [at 23.6 µM]. Moreover, the viability change, negative = cytotoxic in experiment [2] was 0.185% [at 19 µM]; in [6], -0.916% [at 19 µM]. The activity change, negative = cytotoxicity is 8.93% [at 19 µM] in [3] and 4.42% [at 15.8 µM] in [10]. Also, the values for the activity, negative = inhibition in experiment [4] and in experiment [9] were 9.23% [at 19 µM] and 44.5% [at 19 µM], respectively. The activation was 0.0374% [at 19 µM] in experiment [5] and 4.3% [at 19 µM] in [7].
For the compound `NCCCCCCNCCCCCCN`, the Potency entry in [1], in experiment [2], in [3], in experiment [4], in [5] and in experiment [6] was “inactive” throughout. Besides, the Potency result in experiment [9] and in experiment [10] was “inactive” in each case.
For the compound `Cc1ccc(O)cn1`, the Potency entry in experiment [1], in [2], in [3], in experiment [4], in experiment [5] and in experiment [6] was “inactive” throughout. Further, the Potency result in experiment [9], in experiment [8] and in [10] was “inactive” throughout.
Turning to `O=C1C=CC(=O)N1c1ccccc1`, the Potency in [1] was 22.4 µM (active); in experiment [2] it was 54.5 µM (active); in experiment [3], 27.3 µM (active); in experiment [4], 27.3 µM (active); in experiment [6], 30.6 µM (active); in [9] it was 54.5 µM (active). The Potency in experiment [10] was 21.9 µM (active). The Potency entry in [5] was “inactive”.
Take `CC(C)CCOCCC(C)C`: the Potency result in experiment [1], in experiment [2], in experiment [3], in [4], in experiment [5] and in experiment [6] was “inactive” each time. Further, the Potency entry in experiment [9], in [7], in experiment [8] and in experiment [10] was “inactive” each time.
With `c1cc[nH]c1`, the Potency result in [1], in experiment [2], in experiment [3], in experiment [4], in experiment [5] and in [6] was “inactive” throughout. Further, the Potency entry in experiment [9], in experiment [7], in experiment [8] and in [10] was “inactive” in each case.
With `CCOC(=O)[C@@](C)(N)Cc1ccc(O)c(O)c1`, the Potency entry in [1], in [2], in experiment [3], in experiment [4], in [5] and in experiment [6] was “inactive” throughout. Also, the Potency result in experiment [9], in experiment [7] and in experiment [8] was “inactive” in each case.
With `CC(C)=CCCC(C)O` (centres undefined), the Potency result in experiment [1], in experiment [2], in experiment [3], in [4], in experiment [5] and in experiment [6] was “inactive” throughout. Besides, the Potency entry in experiment [9], in experiment [7], in [8] and in experiment [10] was “inactive” throughout.
For the compound `C/C=C/C(=O)C1=C(C)CCCC1(C)C`, the Potency result in experiment [1], in [2], in experiment [3], in experiment [4], in experiment [5] and in experiment [6] was “inactive” throughout. Also, the Potency result in experiment [7] and in experiment [8] was “inactive” each time.
For `C=C(C)C(=O)OCCC[Si](Cl)(Cl)Cl`, the Potency entry in [1], in experiment [2], in experiment [3], in experiment [4], in experiment [5] and in experiment [6] was “inactive” throughout. In addition, the Potency result in experiment [8] and in experiment [10] was “inactive” each time.
Turning to `C1CC(COCC2CO2)CCC1COCC1CO1` (centres undefined), the Potency entry in [1], in [2], in experiment [3], in experiment [4], in experiment [5] and in [6] was “inactive” in each case. For the same compound, the Potency result in experiment [7] and in experiment [8] was “inactive” each time.
Turning to `O=C1c2c(O)ccc([N+](=O)[O-])c2C(=O)c2c([N+](=O)[O-])ccc(O)c21`, the Potency in [1] is 62.7 µM (active); in [2], 24.1 µM (active); in [3] it was 24.1 µM (active); in [4], 24.1 µM (active); in [6] it was 30.4 µM (active); in experiment [10], 6.85 µM (active). In addition, the Potency entry in experiment [5] and in experiment [7] was “inactive” in each case.
With `CCCC(CC)CCCCCCCN` (centres undefined), the Potency result in [1], in experiment [2], in [3], in [4], in experiment [5] and in experiment [6] was “inactive” in each case. Further, in experiment [7], the Potency entry was “inactive”. In addition, the Potency in experiment [10] is 50.2 µM (active).
On to `CCN(CC)c1ccc(N)cc1`, for which the Potency in [1] is 41 µM (active); in experiment [2], 31.5 µM (active); in [3], 28.1 µM (active); in experiment [4], 62.8 µM (active); in experiment [5], 7.05 µM (active); in [6], 25 µM (active). Also, the Potency entry in [7] and in [10] was “inactive” in each case.
In the case of `CCOC(=O)COc1ccc(C)cc1`, the Potency in [1] was 63.3 µM (active). In addition, the Potency entry in experiment [2], in [3], in [4], in experiment [5], in [6] and in [8] was “inactive” each time. In [10], the Potency result is “inactive”.
Take `OCCN1CN(CCO)CN(CCO)C1`: the Potency entry in experiment [1], in experiment [2], in experiment [3], in experiment [4], in experiment [5] and in experiment [6] was “inactive” throughout. Moreover, the Potency result in experiment [8] was “inactive”.
For the compound `O=C(O)Cc1ccc(OCCNC[C@H](O)c2ccccc2)cc1`, the Potency entry in [1], in experiment [2], in experiment [3], in experiment [4], in experiment [5] and in experiment [6] was “inactive” in each case. Moreover, the Potency entry in [8] is “inactive”.
`Oc1cc2ccccc2cc1O`: the Potency entry in experiment [1], in experiment [2], in experiment [3], in experiment [4], in experiment [5] and in [6] was “inactive” in each case. Moreover, in [8], the Potency entry is “inactive”.
As to `CO[Si](CCCNCCNCCN)(OC)OC`, the Potency result in experiment [1], in [2], in experiment [3], in experiment [4], in experiment [5] and in experiment [6] was “inactive” in each case. Also, the Potency entry in [7] and in experiment [10] was “inactive” in each case.
On to `Cc1cncc(C)c1`, for which the Potency entry in experiment [1], in experiment [2], in [3], in experiment [4], in [5] and in experiment [6] was “inactive” each time. The Potency result in [7], in experiment [8] and in experiment [10] was “inactive” in each case.
For `CC(=O)O[C@@H]1C[C@@H]2CC[C@@]1(C)C2(C)C`, the Potency entry in [1], in experiment [2], in [3], in experiment [4], in [5] and in [6] was “inactive” throughout. Besides, the Potency result in experiment [8] and in experiment [10] was “inactive” throughout.
